Measurements from PubChem BioAssay.
Values joined by “and” are separate entries in the source; they are usually repeats but may differ in a detail not shown here. Equal values may be shown once. Active and inactive are the calls of the source.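 How the source made its calls, unless noted: active means inhibition at or above 50% relative to wild type and mutant plate controls; inactive means inhibition below 50%.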

Key:
[1] = inhibitors of TNFa-induced NFkB p65 translocation, primary screen, imaging, HUVEC, MLSMR starter and 10KST1 sets (AID 438;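 active means inhibition above 20% together with a positive visual image hit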;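 further: compound added about 3h40 before a 20 min TNFalpha stimulation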;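 on inhibition: signal is the nuclear over cytoplasmic p65 intensity ratio per well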); details: HUVEC TNFa-induced p65 nuclear translocation; cell count: measured here: nuclei count (cytotoxicity indicator), at 2.08 µM unless noted; inhibition: at 2 µM, stronger effect = higher value unless noted
[2] = inhibitors of mutant huntingtin aggregation, primary screen, imaging, exon1htt(103Q)mCFP cells, high-content imaging (AID 483;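 active means visual image review flags a hit and inhibition of aggregation exceeds 20%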;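 further: compound exposure lasted 3 days before fixation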;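 on nuclei count: percent of the per-plate median nuclei count of sample wells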); details: exon1htt(103Q)mCFP cell line, aggregate imaging, at 2 µM; inhibition of aggregation: stronger effect = higher value; nuclei count: measured here: cell count, toxicity
[3] = inhibitors of E-selectin induction by TNFa, primary screen, imaging, HUVEC, immunofluorescence, MLSMR starter and 10KST1 sets (AID 487;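 active means visually confirmed hit in the image check and inhibition above 20%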;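 on inhibition: signal is fraction of cell area covered by stained E-selectin grains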;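 on nuclei count: 100% = median nuclei count of all wells on the same plate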); details: HUVEC TNFalpha-induced E-selectin immunofluorescence imaging, at 2 µM; inhibition: stronger effect = higher value; nuclei count: measured here: cell number, toxicity
[4] = DUSP6 inhibitors restoring Erk phosphorylation by chemical complementation, primary imaging in DUSP6-transfected HeLa (AID 609;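 active means compounds giving at least 50% inhibition in the cell-based MKP-3 phosphatase rescue imaging test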;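 on inhibition: phospho-Erk level distribution per well compared with pooled transfected vehicle control wells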); details: HeLa MKP-3 transfected, phospho-Erk imaging KS statistic, at 10 µM
[5] = target: Dual specificity protein phosphatase 6 (Homo sapiens) (UniProt Q16828); assay: as above; details: HeLa MKP-3 transfected, phospho-Erk imaging KS statistic, at 10 µM, stronger effect = higher value
Dual specificity protein phosphatase 6 (Homo sapiens), sequence (Q16828 whole entry, looked up): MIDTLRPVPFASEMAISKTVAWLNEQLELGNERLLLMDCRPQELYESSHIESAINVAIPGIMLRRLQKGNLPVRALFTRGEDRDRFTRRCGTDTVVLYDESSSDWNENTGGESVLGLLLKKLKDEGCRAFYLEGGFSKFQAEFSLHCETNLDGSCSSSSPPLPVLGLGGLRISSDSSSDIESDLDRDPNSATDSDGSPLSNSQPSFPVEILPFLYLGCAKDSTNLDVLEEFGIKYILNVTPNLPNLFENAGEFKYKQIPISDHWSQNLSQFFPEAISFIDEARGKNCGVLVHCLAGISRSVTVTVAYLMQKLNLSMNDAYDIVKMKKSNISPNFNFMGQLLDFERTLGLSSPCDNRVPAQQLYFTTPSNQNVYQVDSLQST

[6] = target: Voltage-gated potassium channel subunit beta-2 (Rattus norvegicus) (UniProt P62483); assay: KvBeta enzyme negative modulators, primary screen, biochemical, NADPH fluorescence (AID 622;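 active means fluorescence slope higher than the sample average by over 3 SD, cut at about -0.22 in these data, passing the limit was not always enough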;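 further: slope of raw intensity against log time taken from 70 to 1610 s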); details: recombinant KvBeta, 4-cyanobenzaldehyde reduction, at 10 µM, stronger effect = higher value
Voltage-gated potassium channel subunit beta-2 (Rattus norvegicus), sequence (P62483 whole entry, looked up): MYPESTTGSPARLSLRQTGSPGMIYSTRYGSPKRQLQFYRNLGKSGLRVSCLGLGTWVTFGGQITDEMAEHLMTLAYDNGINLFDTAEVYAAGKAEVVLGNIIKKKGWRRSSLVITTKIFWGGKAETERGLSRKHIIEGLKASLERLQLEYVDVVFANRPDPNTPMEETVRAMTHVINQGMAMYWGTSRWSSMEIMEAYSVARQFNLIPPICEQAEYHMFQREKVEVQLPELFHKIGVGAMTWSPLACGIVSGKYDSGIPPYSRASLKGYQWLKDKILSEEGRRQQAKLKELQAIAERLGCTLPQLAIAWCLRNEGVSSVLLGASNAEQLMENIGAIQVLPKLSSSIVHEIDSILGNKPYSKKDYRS

[7] = target: Voltage-gated potassium channel subunit beta-2 (Rattus norvegicus) (UniProt P62483); assay: KvBeta positive modulators, primary screen, biochemical, NADPH fluorescence (AID 623;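 active means NADPH fluorescence slope more negative than the mean of all samples by about 3 SD, 99.7% confidence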;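 further: fluorescence intensity change per second fitted from 20 to 320 s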); details: Recombinant KvBeta, NADPH fluorescence decrease slope, 10 min; at 10 µM; stronger effect = lower value
[8] = target: Alpha-2C adrenergic receptor (Homo sapiens) (UniProt P18825); assay: modulators of alpha2C/GIRK thallium flux, primary screen, cell-based, HEK293 alpha2C/GIRK1/2 (AID 624;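 active means fluorescence slope after compound addition differing from the mean of all screened samples at 99.7% confidence, in either direction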;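 further: slope of fluorescence ratio to pre-addition baseline per second over 15 to 24 s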); details: thallium flux BTC fluorescence, at 10 µM, actives lie on both sides
Alpha-2C adrenergic receptor (Homo sapiens), sequence (P18825 whole entry, looked up): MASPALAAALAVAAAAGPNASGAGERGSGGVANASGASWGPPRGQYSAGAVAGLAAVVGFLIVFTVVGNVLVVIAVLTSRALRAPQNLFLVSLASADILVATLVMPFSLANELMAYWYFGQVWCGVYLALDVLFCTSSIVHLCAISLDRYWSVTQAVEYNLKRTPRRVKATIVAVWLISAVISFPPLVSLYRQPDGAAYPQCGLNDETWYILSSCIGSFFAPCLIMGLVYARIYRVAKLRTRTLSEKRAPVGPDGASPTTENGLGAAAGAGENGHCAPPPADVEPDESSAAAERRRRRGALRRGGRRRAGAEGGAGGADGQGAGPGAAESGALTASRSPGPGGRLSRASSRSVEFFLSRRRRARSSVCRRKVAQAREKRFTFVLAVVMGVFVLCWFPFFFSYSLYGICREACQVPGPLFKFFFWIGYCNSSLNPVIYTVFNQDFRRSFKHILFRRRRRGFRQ

[9] = inhibitors of larval lipid processing in zebrafish, primary screen, whole organism, PED6 fluorescence, gall bladder and intestine (AID 686;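 active means a full or partial loss of lipid-probe fluorescence in the fish gall bladder, intestine or both, judged by eye; inactive means no fluorescence loss, or compound toxic to the fish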;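 further: larvae 5 to 7 days old with five fish per well; signal comes from phospholipase A2 cleavage of quenched PED6 carried via bile; overnight exposure to compound and PED6 before scoring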); details: Zebrafish larvae PED6 lipid processing, fluorescence scoring
[10] = inhibitors of Chlamydomonas gravitaxis, primary screen, whole organism, Chlamydomonas reinhardtii, WT vs cilia-less mutant, absorbance, 96-well (AID 463189); details: OD600 absorbance, 2 days, at 10 µM, stronger effect = higher value;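 further: 0% = wild type cc124 cells in DMSO and 100% = ciliumless bld1 mutant cells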
[11] = inhibitors of Sendai virus-induced IRF3 signaling, primary screen, TLR/RLR signaling modifier project, cell-based, Sendai virus stimulus, luciferase, 10K MLSCN set (AID 602276;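 active means inhibition at or above 50% at 10 µM; inactive means inhibition below 50%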;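 further: firefly luciferase from ISG56 promoter only with Renilla not read in this screen; 0% = Sendai virus plus DMSO and 100% = medium plus DMSO without virus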); details: HEK293 RL24 IRF3 luciferase reporter, at 10 µM, stronger effect = higher value
[12] = inhibitors of poly I:C-induced TLR3 signaling, primary screen, cell-based, poly I:C stimulus, luciferase, 10K MLSCN set (AID 602277;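 active means inhibition of the reporter signal at or above 50%; inactive means inhibition below 50%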); details: HEK293-TLR3 RL24 IRF3 luciferase reporter, at 10 µM, stronger effect = higher value
[13] = target: Muscarinic acetylcholine receptor M4 (Homo sapiens) (UniProt P08173); assay: compounds altering M4/GIRK thallium flux, either direction, primary screen, M4 allosteric agonist project, cell-based, HEK293 M4/GIRK, BTC-AM (AID 625;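 active means fluorescence slope after compound addition differing from the mean of all tested samples at 99.7% confidence, mostly higher but some lower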;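 further: thallium influx through GIRK channels coupled to M4 in HEK293 cells with BTC-AM dye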); details: at 10 µM, actives lie on both sides
Muscarinic acetylcholine receptor M4 (Homo sapiens), sequence (P08173 whole entry, looked up): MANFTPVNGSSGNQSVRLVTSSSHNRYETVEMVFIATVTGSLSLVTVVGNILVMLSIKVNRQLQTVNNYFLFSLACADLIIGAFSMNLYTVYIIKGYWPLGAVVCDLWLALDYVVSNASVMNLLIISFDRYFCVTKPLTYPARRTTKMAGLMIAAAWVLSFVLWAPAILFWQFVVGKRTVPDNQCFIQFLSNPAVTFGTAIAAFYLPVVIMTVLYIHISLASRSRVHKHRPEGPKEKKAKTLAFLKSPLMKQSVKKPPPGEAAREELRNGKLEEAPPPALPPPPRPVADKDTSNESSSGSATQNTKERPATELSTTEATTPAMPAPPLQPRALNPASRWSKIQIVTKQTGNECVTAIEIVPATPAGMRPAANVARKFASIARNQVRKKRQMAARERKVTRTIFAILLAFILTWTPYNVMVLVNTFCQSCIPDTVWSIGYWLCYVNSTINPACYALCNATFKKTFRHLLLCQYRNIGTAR

[14] = measured here: cell density z-score
[15] = measured here: nuclear c-Myc green intensity z-score
[16] = measured here: nuclear pErk red intensity z-score, stronger effect = higher value

## CN(C)[C@@H]1C(=O)C(C(N)=O)=C(O)[C@@]2(O)C(=O)C3=C(O)c4c(O)cccc4[C@@](C)(O)[C@H]3C[C@@H]12
[1]
  cell count: 668
  inhibition: 5.4% (inactive)
[2]
  inhibition of aggregation: 72.1% (active)
  nuclei count: 99.1%
[3]
  inhibition: -85.3% (inactive)
  nuclei count: 113%
[4]; [14]
  z-score: -0.618
[4]; [15]
  z-score: -0.0358
[4]; [16]
  z-score: -1.49
[5]
  inhibition: 21.2% (inactive)
[6]
  fluorescence slope: -0.433 (inactive)
[7]
  NADPH fluorescence slope: -5.8e-05 (inactive)
[8]
  slope: 0.00553 (inactive)
[9]
  outcome: inactive
[10]
  inhibition: 22.3% (inactive)
[11]
  inhibition: 10.4% (inactive)
[12]
  inhibition: 33.9% (inactive)

## CC1=C(C(=O)OC(C)C)[C@]2(C(=O)N(CC(N)=O)c3ccccc32)C(C#N)=C(N)O1
[1]
  cell count: 568
  inhibition: -7.6% (inactive)
[2]
  inhibition of aggregation: -10.5% (inactive)
  nuclei count: 87.4%
[3]
  inhibition: -47.2% (inactive)
  nuclei count: 126%
[4]; [14]
  z-score: 1.04
[4]; [15]
  z-score: -0.385
[4]; [16]
  z-score: -1.8
[5]
  inhibition: -0.624% (inactive)
[6]
  fluorescence slope: -0.435 (inactive)
[7]
  NADPH fluorescence slope: -5.8e-05 (inactive)
[8]
  slope: 0.00458 (inactive)
[13]
  fluorescence slope: 0.00529 (inactive)
[9]
  outcome: inactive
[10]
  inhibition: 1.76% (inactive)
[11]
  inhibition: 15.6% (inactive)
[12]
  inhibition: 21.9% (inactive)

## Clc1ccc(COC(Cn2ccnc2)c2ccc(Cl)cc2Cl)cc1 (configuration not stated)
[1]
  cell count: 571
  inhibition: -2% [at 2 µM, stronger effect = higher value, 0% TNFa-plus-vehicle, 100% no-TNFa wells] (inactive)
[2]
  inhibition of aggregation: -19.8% (inactive)
  nuclei count: 61.4%
[3]
  inhibition: -14.8% (inactive)
  nuclei count: 106%
[4]; measured here: cell density z-score, cells stimulated with TPA for 15 min
  z-score: 0.542
[4]; measured here: nuclear c-Myc green intensity z-score, cells stimulated with TPA for 15 min
  z-score: 1.67
[4]; measured here: nuclear pErk red intensity z-score, stronger effect = higher value, cells stimulated with TPA for 15 min
  z-score: -0.914
[5]
  inhibition: 13.3% [cells stimulated with TPA for 15 min] (inactive)
[6]
  fluorescence slope: -0.51 (inactive)
[7]
  NADPH fluorescence slope: 4.6e-06 (inactive)
[8]
  slope: 0.00388 (inactive)
[9]
  outcome: inactive; toxic [screened at 20 µM (by protocol)]
[10]
  inhibition: 41.7% (inactive)
[11]
  inhibition: 22.8% (inactive)
[12]
  inhibition: 32.2% (inactive)

## CN1C(=O)CN=C(c2ccc(Cl)cc2)c2cc(Cl)ccc21
[1]
  cell count: 702
  inhibition: -2.8% (inactive)
[2]
  inhibition of aggregation: -25.6% (inactive)
  nuclei count: 108%
[3]
  inhibition: -88.1% (inactive)
  nuclei count: 128%
[4]; [14]
  z-score: 0.107
[4]; [15]
  z-score: -0.617
[4]; [16]
  z-score: 0.523
[5]
  inhibition: -6.41% (inactive)
[6]
  fluorescence slope: -0.442 (inactive)
[7]
  NADPH fluorescence slope: -4.1e-05 (inactive)
[8]
  slope: 0.00345 (inactive)
[9]
  outcome: inactive; toxic
[10]
  inhibition: -0.225% (inactive)
[11]
  inhibition: 0.552% (inactive)
[12]
  inhibition: 32% (inactive)

## C[C@H]1OC[C@@H](C[N+](C)(C)C)O1
[1]
  cell count: 534
  inhibition: -2.2% (inactive)
[2]
  inhibition of aggregation: 21% (inactive)
  nuclei count: 93.2%
[3]
  inhibition: -83.7% (inactive)
  nuclei count: 112%
[4]; [14]
  z-score: 0.485
[4]; [15]
  z-score: 0.998
[4]; [16]
  z-score: -0.857
[5]
  inhibition: 16.8% (inactive)
[6]
  fluorescence slope: -0.458 (inactive)
[7]
  NADPH fluorescence slope: -5.9e-05 (inactive)
[8]
  slope: 0.0176 (active)
[9]
  outcome: inactive
[10]
  inhibition: -2.33% (inactive) and 9.97% (inactive)
[11]
  inhibition: 1.89% (inactive)
[12]
  inhibition: 50.9% (active)

## COc1ccc(C(=O)N2CCCC2=O)cc1
[1]
  cell count: 667
  inhibition: 2.2% (inactive)
[2]
  inhibition of aggregation: 11.2% (inactive)
  nuclei count: 104%
[3]
  inhibition: -40.5% (inactive)
  nuclei count: 108%
[4]; [14]
  z-score: 0.0379
[4]; [15]
  z-score: -0.632
[4]; [16]
  z-score: 1.58
[5]
  inhibition: 19% (inactive)
[6]
  fluorescence slope: -0.52 (inactive)
[7]
  NADPH fluorescence slope: -4.5e-05 (inactive)
[8]
  slope: 0.00436 (inactive)
[9]
  outcome: inactive
[10]
  inhibition: 6.16% (inactive) and 14.6% (inactive)
[11]
  inhibition: 13.2% (inactive)
[12]
  inhibition: 20.9% (inactive)

## CC(C)[C@H]1C(=O)N2CCC[C@H]2[C@]2(O)O[C@](NC(=O)[C@@H]3C=C4c5cccc6[nH]cc(c56)C[C@H]4N(C)C3)(C(C)C)C(=O)N12
[1]
  cell count: 501
  inhibition: 1.6% (inactive)
[2]
  inhibition of aggregation: -14% (inactive)
  nuclei count: 110%
[3]
  inhibition: -84.6% (inactive)
  nuclei count: 122%
[4]; [14]
  z-score: -1.33
[4]; [15]
  z-score: -1
[4]; [16]
  z-score: 0.393
[5]
  inhibition: 3.59% (inactive)
[6]
  fluorescence slope: -0.451 (inactive)
[7]
  NADPH fluorescence slope: -1.8e-05 (inactive)
[8]
  slope: 0.0044 (inactive)
[10]
  inhibition: 13.5% (inactive)
[11]
  inhibition: 10.2% (inactive)
[12]
  inhibition: 18.2% (inactive)

## COc1ccc(OC)c(C(O)C(C)N)c1 (configuration not stated)
[1]
  cell count: 507
  inhibition: -7.1% (inactive)
[2]
  inhibition of aggregation: 7% (inactive)
  nuclei count: 57.3%
[3]
  inhibition: -75.2% (inactive)
  nuclei count: 108%
[4]; [14]
  z-score: -0.1
[4]; [15]
  z-score: 0.202
[4]; [16]
  z-score: 1.18
[5]
  inhibition: 11.3% (inactive)
[6]
  fluorescence slope: -0.51 (inactive)
[7]
  NADPH fluorescence slope: -2.7e-05 (inactive)
[8]
  slope: 0.0053 (inactive)
[9]
  outcome: inactive
[10]
  inhibition: 8.38% (inactive) and -0.435% (inactive)
[11]
  inhibition: 4.62% (inactive)
[12]
  inhibition: 34.8% (inactive)

## CC(C)[C@@]1(NC(=O)[C@@H]2C[C@@H]3c4cccc5[nH]cc(c45)C[C@H]3N(C)C2)O[C@@]2(O)[C@@H]3CCCN3C(=O)[C@H](Cc3ccccc3)N2C1=O
[1]
  cell count: 640
  inhibition: 11.1% (inactive)
[2]
  inhibition of aggregation: 20.4% (inactive)
  nuclei count: 90.4%
[3]
  inhibition: -79.8% (inactive)
  nuclei count: 113%
[4]; [14]
  z-score: -0.842
[4]; [15]
  z-score: -0.876
[4]; [16]
  z-score: 1.64
[5]
  inhibition: -0.828% (inactive)
[6]
  fluorescence slope: -0.47 (inactive)
[7]
  NADPH fluorescence slope: -3.7e-05 (inactive)
[8]
  slope: 0.00471 (inactive)
[10]
  inhibition: -5.54% (inactive) and 15.7% (inactive)
[11]
  inhibition: 3.2% (inactive)
[12]
  inhibition: 36.1% (inactive)
